Bioassay records from PubChem BioAssay.
Hits are enriched below; roughly 4.1% of the tested compounds scored in any of these assays.
hgDAF12 agonist: H. glycines DAF-12 receptor agonists, primary screen, cell-based, luminescence, HEK293, GAL4 fusion, UAS-luciferase; HEK293 GAL4-hgDAF12 UAS-luciferase reporter, agonist luminescence; normalized to butyrate control; Nuclear hormone receptor DAF-12 (Heterodera glycines), GAL4 fusion; activation, % at 6.8 µM; 370,000 compounds, 1.8% hits;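 active = activation above a cutoff set at the mean of all screened compounds plus 3 SD, cut at about 10% in these data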;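 note: 0% = DMSO wells and 100% = sodium butyrate wells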
DAX1 inh-1: DAX1 (NR0B1) inhibitors, primary screen, cell-based, HEK293, Gal4-DAX1, luciferase luminescence | HEK293 Gal4-DAX1 luciferase reporter | 340,000 compounds, 0.99% hits | Nuclear receptor subfamily 0 group B member 1 (Homo sapiens), P51843 | inhibition, % at 6.75 µM;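 active = inhibition above the mean over all tested compounds plus 3 SD, cut at about 4.2% in these data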;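 note: 0% = DAX1-transfected cells with DMSO and 100% = empty-vector control cells with DMSO; inhibition shows as a rise in luminescence from relieved DAX1 repression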
Target sequence (P51843 207-470 limits assumed): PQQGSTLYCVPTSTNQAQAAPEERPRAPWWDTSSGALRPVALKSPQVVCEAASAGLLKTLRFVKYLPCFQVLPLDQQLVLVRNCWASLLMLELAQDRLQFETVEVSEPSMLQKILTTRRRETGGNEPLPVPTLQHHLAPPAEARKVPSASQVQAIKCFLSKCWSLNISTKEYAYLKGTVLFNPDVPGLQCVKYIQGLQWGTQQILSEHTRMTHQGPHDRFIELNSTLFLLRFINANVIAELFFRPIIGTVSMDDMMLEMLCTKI
DAX1 inh-2: DAX1 (NR0B1) inhibitors on StAR promoter, primary screen, cell-based, luminescence, SF-1 (NR5A1), full-length DAX-1. inhibition, % at 6.8 µM. HEK293T StAR-luciferase reporter, SF-1/DAX-1 repression relief. 370,000 compounds, 1.1% hits;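 active = inhibition above the mean over all tested compounds plus 3 SD, cut at about 3.6% in these data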;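 note: 0% = DAX-1 cells with DMSO and 100% = cells lacking DAX-1 with DMSO; higher inhibition means more luminescence from relief of DAX-1 repression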
hcDAF-12 act: H. contortus DAF-12 nuclear receptor activators, primary screen, cell-based, luminescence, HEK293, lit1-tk-luc reporter; activation, % at 6.8 µM; HEK293 hcDAF-12 lit1-tk-luc reporter; 0% DMSO, 100% Δ7-dafachronic acid; 370,000 compounds, 1.4% hits;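 active = activation above the mean of all tested compounds plus 3 SD, cut at about 5.5% in these data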;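 note: 100% = response to 3 µM Δ7-dafachronic acid high control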
ssDAF12 agonist: S. stercoralis DAF-12 nuclear receptor activators, primary screen, cell-based, luminescence, HEK293, GRIP1 co-expression, lit1-tk-luc; Nuclear hormone receptor DAF-12 (Strongyloides stercoralis); HEK293 ssDAF-12/GRIP1 lit1-tk-luc reporter; % of 3 µM dafachronic acid response; activation, % at 6.8 µM; 370,000 compounds, 1% hits; AID 652126, 2013;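 active = activation above the mean over all tested compounds plus 3 SD, cut at about 0.9% in these data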;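 note: 0% = DMSO-only wells and 100% = 3 µM delta7-dafachronic acid wells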
Numbers without * were called inactive; · = no result shown.

SMILES	hgDAF12 agonist	DAX1 inh-1	DAX1 inh-2	hcDAF-12 act	ssDAF12 agonist
Cc1ccc(NC(=O)NNC(=O)c2cccs2)cc1	7	0	1	5.8*	-1
c1ccc(CSCc2cn3ccccc3n2)cc1	13*	2	1	3	0
CCOC(=O)c1cc(-c2ccccc2)n(CC(=O)Nc2ccc(OC)cc2)c1C	-2	0	0	0	-2
Cc1cccc(NC(=O)Nc2ccc(C)c(C)c2)n1	7	2	1	6.2*	1
CC(C)(C)c1cc(N2CCOCC2)n2ncc(-c3ccc(Cl)cc3)c2n1	3	0	1	2	-1
Cc1ccc(-n2c(SCC(=O)Nc3cccc4ccccc34)nnc2-c2cccs2)cc1	-2	·	-1	0	-1
Brc1ccc(-c2cn3c(n2)SCC3)cc1	11*	0	1	2	-1
COC(=O)C1CN(Cc2ccc(OC)cc2)CCS(=O)(=O)N1Cc1cn(Cc2ccccc2)nn1 (configuration not stated)	1	·	-1	2	-2
CC(C)(C)c1nnc(NC(=O)c2ccc3c(c2)OCO3)s1	10	3	2	4	0
Cc1ccc(-c2nc3sc(C#N)c(N)n3c(=O)c2C#N)cc1	9	4.8*	0	3	0
O=C(Nc1ccc2ccccc2c1)OC1CCS(=O)(=O)C1 (configuration not stated)	7	·	3	4	2.1*
COc1ccc(N2C(=O)C3CCCN3C2c2ccccc2F)cc1 (configuration not stated)	1	4.9*	1	2	-1
Nc1ccn([C@@H]2O[C@H](C(=O)N[C@H](Cc3ccccc3)C(=O)Nc3ccc4scnc4c3)[C@@H](O)[C@H]2O)c(=O)n1	3	·	-1	0	0
COc1ccc2[nH]c(C(=O)Nc3ccc(C)c(F)c3)cc2c1	3	1	0	-1	0
Cc1cc(C(=O)NCc2cccs2)no1	2	1	0	0	-2
CC1=NN(c2ccccc2)C(=O)C1=Cc1ccccc1	1	1	0	-1	-1
O=C(NCCc1ccccc1Cl)[C@@H]1CCCN1C(=O)[C@@H](NC(=O)N1CCOCC1)C1CCCCC1	2	·	0	0	0
Oc1c(Cl)cccc1C=Nc1cc(C(F)(F)F)ccc1N1CCCC1	0	0	0	2	-1
COC(=O)c1ccccc1NC(=O)NCc1ccncc1	-1	0	1	-2	6.6*
COc1cccc2cc(-c3ccccc3)oc12	0	·	0	-2	-1
COc1ccc(CN2C(=O)[C@]3(NCCc4c3[nH]c3ccc(OC)cc43)c3cc(Br)ccc32)cc1	-2	·	-2	-3	-1
Nc1ccccc1C(=O)NNc1c2ccccc2nc2ccccc12	6	2	0	6.4*	0
Cc1cccc(/N=C/c2nc(-c3ccccc3Br)oc2O)n1	5	-1	0	2	-1
O=C1NN=COc2ccccc21	2	-1	1	5.7*	0
Oc1ccc(Oc2ccccc2F)c2cccnc12	2	·	·	5.7*	-1
SMILES	hgDAF12 agonist	DAX1 inh-1	DAX1 inh-2	hcDAF-12 act	ssDAF12 agonist
C(=N\N1CCN(c2ccccn2)CC1)/c1ccccn1	6	2	2	3	1.1*
Nc1c(Cl)cc(N=Nc2ccccc2)cc1Cl	7	1	3	5	1.0*
CCSc1nnc(NC(=O)c2cc(C)nc3ccccc23)s1	0	0	-1	0	-1
Cc1ccccc1NS(=O)(=O)c1ccc(C(=O)NCC2(N3CCOCC3)CCCCC2)cc1	3	1	-1	0	-2
O=C(NN=Cc1c[nH]c2ccccc12)NN=Cc1c[nH]c2ccccc12	-2	-1	0	2	1
c1ccc2nc(-c3ccc(N4CCOCC4)cc3)ccc2c1	9	-2	3.8*	6.3*	0
C#CCN1CC(N(C)CCOC(=O)c2ccc(F)cc2)CS1(=O)=O (configuration not stated)	2	·	0	0	-1
Fc1cccc(F)c1[B-](F)(F)F	11*	0	1	-1	-1
Cc1ccc(C2(c3noc(CN(C)Cc4cccnc4)n3)CCCC2)cc1	0	4.5*	0	-1	-1
Clc1cccc(CNc2ccn3nc(-c4ccccc4)cc3n2)c1	8	·	2	3	-1
O=C(NCC1CCCCC1)c1cccc([N+](=O)[O-])c1	3	2	0	0	-1
C=CCn1c(=O)c2ccccc2n2c(SCc3nc4ccccc4s3)nnc12	7	0	1	5	1.2*
COc1ccc(CN2C[C@H](COCc3ccccc3)Oc3cccc(Oc4ccc(C(C)C)cc4)c3S2(=O)=O)cc1	3	·	0	-1	-1
O=C(Nc1ccn(Cc2ccc(Cl)cc2)n1)c1ccccc1	10	1	1	3	-1
COc1ccc(C2c3[nH]c4ccccc4c3CCN2C(=O)Cc2nonc2C)c(F)c1 (configuration not stated)	9	0	1	5.7*	0
Nc1nc(-c2ccccc2)c(N=Nc2ccccc2Cl)s1	5	-1	-1	5.8*	-1
COc1ccc(N(CC(=O)Nc2cc([N+](=O)[O-])ccc2C)S(C)(=O)=O)cc1OC	0	0	-1	0	1.3*
CCOC(=O)CSc1nc2cccnc2n1C	-1	-1	0	-1	-1
CN1CCC(=NOc2ccc([N+](=O)[O-])cc2)CC1	10	4.7*	2	0	-1
COc1ccc(-c2nnc(SCC(=O)Nc3ccc(S(=O)(=O)Nc4cc(C)nc(C)n4)cc3)n2-c2ccc(OC)cc2)cc1	0	·	1	1	-1
C/C(=N\Nc1nc(C(C)(C)C)cs1)c1ccc(O)cc1	0	-1	0	5.8*	0
NC(=O)C1(N2CCCCC2)CCN(S(=O)(=O)c2ccc(Cl)s2)CC1	3	0	0	2	-1
COc1ccc(Cc2nnc(SCC(=O)c3ccc(OC)cc3)o2)cc1	-1	-1	-1	-3	-1
C[C@@H]1CN(C(=O)OC(C)(C)C)CCN1c1ccc(Br)c(C#N)c1	2	·	-3	-1	-2
C[C@@H]1CN([C@@H](C)CO)C(=O)CCCn2cc(nn2)CO[C@H]1CN(C)C(=O)Nc1cccc(C(F)(F)F)c1	-3	·	-1	-1	0
